From PubChem BioAssay
TR SRC2 fluor cs = counter-screen for TRb-SRC2 inhibitors: fluorescence interference; TRb/SRC2 Texas Red total fluorescence interference; Potency, µM (titrated, usually from 106 µM); 280,000 tested, 0.29% active; AID 1479; active means well fitted curve in either direction with a large enough effect; inconclusive means small, poorly fitted or top-dose-only effect
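Human TRβ ligand-binding domain (0.6 uM) and Texas Red SRC2 peptide (20 nM) in Tris buffer with 1 uM T3 and 5% DMSO were incubated with pinned compound for 5 hr at ambient temperature. Total fluorescence was computed as S + 2P (555/632 nm).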
Tau fluor cs = counter-screen for tau fibril formation inhibitors. tau K18 P301L Alexa594 fluorescence, heparin fibrillization. Potency, µM (highest dose often 57.7 µM). 280,000 tested, 0.93% active. AID 1463; further: nearly all actives have a fitted effect of over 55% in size
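Human tau K18 P301L (15 uM unlabeled, 0.24 uM Alexa 594-labeled) in 100 mM sodium acetate pH 7 with 20 uM heparin, 6 hr at 37 C. ThT 30 uM added, 1 hr ambient; Alexa 594 FP and total fluorescence read at 555/632 nm.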
Tau fibril ThT = inhibitors of human tau fibril formation, thioflavin T binding | recombinant tau K18 P301L, heparin-induced fibrillization, ThT fluorescence | Potency, µM (titrated, usually from 57.4 µM), actives largely listed as inhibitors | 270,000 tested, 2.1% active | AID 1460; further: nearly all actives have a fitted effect of over 55% in size
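Fibril formation assay: tau K18 P301L at 15 uM with trace Alexa 594 label, heparin inducer 20 uM, pH 7 sodium acetate buffer, 37 C for 6 hr; endpoint ThT signal.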
PNC inhibitor = inhibitors of perinucleolar compartment assembly. 140,000 tested, 3.1% active. activity change (PNC), negative = inhibition, % at 10 µM. PC3M PTB-GFP, PNC prevalence imaging, 16 h; hits give low values;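 active means readout at or below -70, meaning at least 70% loss of cells showing the perinucleolar compartment, a nuclear body marking cancer cells; inconclusive means readout between -30 and a set limit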
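Read-out is percentage of cells bearing a perinucleolar compartment, from automated 20x imaging of fixed, Hoechst-stained PC3M PTB-GFP cells. Cells were seeded 4 h, then exposed 16 h to compound (23 nl of library stock) in duplicate plates.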
Tau FP inhib = inhibitors of human tau fibril formation; K18 P301L tau heparin fibrillization, Alexa594 FP, 6 h; Potency, µM (highest dose often 57.7 µM), usual class: inhibitors; 280,000 tested, 0.39% active; further: nearly all actives have a fitted effect of over 55% in size
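Quantitative HTS format: compounds meet 15 uM recombinant K18 P301L tau and Alexa 594-tau tracer in 100 mM sodium acetate pH 7; 20 uM heparin triggers fibrillization at 37 C over 6 hr; FP gives the signal.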
TRb-SRC2 inh = disrupts binding of human TR beta to SRC2 | P10828 | TRbeta-SRC2 peptide binding, fluorescence polarization; receptor liganded with 1 µM T3 | Potency, µM (series often up to 106 µM), most hits filed as inhibitors | 280,000 tested, 0.065% active; further: nearly all actives have a fitted effect of over 50% in size
Target sequence (P10828 whole entry, looked up): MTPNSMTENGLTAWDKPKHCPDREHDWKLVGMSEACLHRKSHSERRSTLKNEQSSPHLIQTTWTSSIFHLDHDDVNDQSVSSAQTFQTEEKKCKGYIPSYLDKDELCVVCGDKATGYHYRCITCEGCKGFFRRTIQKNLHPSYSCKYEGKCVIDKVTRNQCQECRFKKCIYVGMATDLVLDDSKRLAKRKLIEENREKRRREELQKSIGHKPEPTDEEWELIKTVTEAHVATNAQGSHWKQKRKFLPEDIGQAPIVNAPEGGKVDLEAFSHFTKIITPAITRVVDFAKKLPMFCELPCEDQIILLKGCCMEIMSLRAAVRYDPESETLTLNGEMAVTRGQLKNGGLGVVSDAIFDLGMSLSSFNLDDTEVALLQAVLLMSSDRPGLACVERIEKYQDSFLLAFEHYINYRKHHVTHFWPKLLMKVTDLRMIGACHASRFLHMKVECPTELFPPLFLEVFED
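TRb LBD 0.6 uM + Texas Red SRC2 peptide 20 nM, 1 uM T3, Tris buffer w/ 5% DMSO; compound pinned, 5 h RT; FP read ex 555/em 632; normalized to unbound and bound controls.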
Numbers stand for hits; – = inactive; ? = inconclusive; · = not tested or not shown; [ ] = dose if it differs, or a comment. The list is not random: actives were taken first. Their share in the collection is about 4.6%. Unless noted, the call rests on the fitted dose curve; in most records, active means well fitted curve in the direction sought with a large enough effect; inconclusive means small, poorly fitted or top-dose-only effect, or another doubt; inactive means no such curve, though single readings can be large; an effect the other way counts as inactive or inconclusive.

SMILES	TR SRC2 fluor cs	Tau fluor cs	Tau fibril ThT	PNC inhibitor	Tau FP inhib	TRb-SRC2 inh
CCN(CC)Cc1c(O)ccc2c(-c3ccccc3)cc(=O)oc12	–	–	–	-118	–	–
COc1cccc2sc(Nc3nnc(-c4ccc(F)cc4)o3)nc12	–	–	?	?	–	–
O=S(=O)(c1ccc2c(c1)oc1ccccc12)N1CCOCC1	–	–	–	-81	–	–
COc1ccc(Nc2nc(-c3cccs3)nc3ccccc23)cc1	–	10µM[quencher]	?	?	–	–
CCC(C(=O)Nc1ccccc1OC)n1c(C(=O)OC)cc2sc(Cl)cc21 (stereo not given)	20µM[quencher]	–	–	·	–	–
COc1ccc(-c2cc(=O)[nH]c(=O)[nH]2)cc1	–	–	–	–	–	–
CCOc1ccc(C(=O)N/N=C/c2cc([N+](=O)[O-])cs2)cc1	–	–	?	·	–	–
CC(C)c1ccc(C(=O)NCCCN2CCN(CCCNC(=O)c3ccc(C(C)C)cc3)CC2)cc1	–	–	–	–	–	–
Cc1cccc(/C=C2\CCC(=C3SCCCS3)C2=O)c1	–	–	1.4µM	–	–	–
Cc1ccc(C(=O)Nc2ccc(C(=O)N/N=C/c3c[nH]c4ccccc34)cc2)cc1	–	14µM[quencher]	13µM	–	–	–
O=C(CC1C(=O)NCCN1C(=O)Nc1ccc(C(F)(F)F)cc1)Nc1ccc(F)cc1 (stereo not given)	–	–	–	·	–	–
CCCN1CCN(C(=S)Nc2ccccc2C(F)(F)F)CC1	–	–	–	–	–	–
CC1=NN(CCC#N)C(=O)/C1=C/c1ccc(N(C)C)cc1	–	–	25µM	·	–	–
COC1CC(C)NC(=S)N1 (stereo not given)	–	–	–	·	–	–
CCOC(=O)C1CCN(C(=O)c2c(-c3ccccc3)noc2C)CC1	–	–	–	·	–	–
COc1ccc(/C=C/c2ccccc2)cc1C1C2C=CCC(C)C2C(=O)N1Cc1ccccc1 (stereo not given)	–	·	·	·	·	–
CCN(CC)S(=O)(=O)c1cccc(-c2nnc(SCCOc3ccc(Cl)cc3)o2)c1	–	–	–	–	–	–
COc1ccc2cc3cc(C(=O)Nc4cc(OC)c(OC)c(OC)c4)oc3nc2c1	–	–	?	-105.0	–	–
CCOc1ccc(OCC)c(NS(=O)(=O)c2ccc3c(c2)CCN3C(=O)C2CCC2)c1	–	–	–	-85	–	–
Cc1ccc(CNC(=O)CSc2ncc(S(=O)(=O)c3ccc(Br)cc3)c(=O)[nH]2)cc1	0.4µM[quencher]	–	–	·	–	–
CCCC(C)C(=O)Nc1ccc(Cl)cn1 (stereo not given)	–	–	–	–	–	–
CN1/C(=C\C=C2/SC(=S)NC2=O)C(C)(C)c2ccccc21	?	?	3.5µM	·	–	?
Cc1cc(C(=O)O)ccc1-n1c(C)cc(C=C2C(=O)c3ccccc3C2=O)c1C	–	–	14.1µM	·	–	–
CCCN(CCC)S(=O)(=O)c1ccc(C(=O)Nc2cccc(-c3nc4ccccc4[nH]3)c2)cc1	–	?	–	·	25µM	–
Cc1ccccc1C(=O)n1nc(-c2cccnc2)nc1NCc1ccccc1	–	–	?	·	–	–
CC(C)CCNC(=O)c1nnc(Cc2ccc(Cl)cc2)o1	–	–	–	-110	–	–
Cc1nnc(SCC(=O)Nc2ccc(Br)cc2)[nH]c1=O	45µM[quencher]	–	–	·	–	–
CC(=O)Oc1ccc2c(C)cc(=O)[nH]c2c1	–	–	–	-114	–	–
